Consider 32 compounds from PubChem BioAssay AID504832 (National Center for Advancing Translational Sciences (NCATS), 2011).

In all, about 310,000 compounds went through this assay and about 18,000 (5.8%) were called active. Inconclusive results (about 22%) are left out. The sample holds actives, similar compounds and a random draw of the others, so the mix is not that of the screen. Values without a mark were called inactive. The call rests on the fitted dose curve; in most records, active means well fitted inhibition curve with a large enough effect; inconclusive means small, poorly fitted or top-dose-only effect, or another doubt; inactive means no such curve, though single readings can be large or run the other way.
On the % scale 0 is the no-effect control and ±100 the full control effect; potency means the concentration at half of the fitted maximal effect.

This experiment in a line: Primary qHTS for delayed death inhibitors of the malarial parasite plastid, 48 hour incubation. The conditions noted are these: P. falciparum luciferase growth in erythrocytes; series mostly up to 28.7 µM; activity change, negative = inhibition: at the top concentration. In short, it runs like this:
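In quantitative HTS format, infected erythrocytes bearing luciferase-reporter parasites were treated for a single generation at 37 C. Luminescence after adding detection reagent served as the growth measure.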
Turning to `CCC(=O)Nc1ccc2nc(C)n(Cc3ccccc3Cl)c(=O)c2c1`, the Potency was 13.1 µM (active).

Regarding `CCn1cc(/C=C(\NC(=O)c2ccc(C)cc2)C(=O)NCCN2CCOCC2)c2ccccc21`, the “activity change, negative = inhibition” value was -11.1%.

Turning to `COc1cccc(CSc2nc3nc(C)cc(C)n3n2)c1`, the “activity change, negative = inhibition” value was 18.8%.

As for `CC(=O)N1CCc2c(sc(NC(=O)CCS(=O)(=O)c3ccc(C)cc3)c2C(N)=O)C1`, the “activity change, negative = inhibition” value was -24.3%.

Turning to `Cn1c(=O)oc2cc(S(=O)(=O)NCCC(=O)NCc3ccccc3Cl)ccc21`, the “activity change, negative = inhibition” value is 4.72%.

Regarding `CC1CCN(c2nc3c(c(=O)[nH]c(=O)n3C)n2CCCc2ccccc2)CC1`, the Potency was 11.7 µM (active).

Turning to `CCCC(=O)N1CCC(CCC(=O)NC2CC2)CC1`, the “activity change, negative = inhibition” value is 40.2%.

On to `COc1ccc(C(=O)CCC(=O)Nc2cccnc2)c(OC)c1`, for which the “activity change, negative = inhibition” value was -5.35%.

Take `CC1(C)CC(=O)C=C(N2CCCC2)C1`: the “activity change, negative = inhibition” value was -7.8%.

Consider `COc1ccc(C(=O)NCc2ccc(C)cc2)cc1S(=O)(=O)N1CCCC1`, for which the “activity change, negative = inhibition” value was -27.2%.

On to `COc1ccc(CCNC(=O)COc2ccc3c(c2)OCO3)cc1`, for which the “activity change, negative = inhibition” value was 8.33%.

For `CCCN(CC(=O)Nc1ccccc1C)C(=O)c1cc(=O)[nH]c2ccccc12`, the “activity change, negative = inhibition” value was 17.1%.

With `CCOc1ccccc1NS(=O)(=O)c1cc2c3c(c1)C(C)C(=O)N3CCC2` (configuration not stated), the “activity change, negative = inhibition” value was -22.7%.

For `O=C(NC(Nc1nc2ccc([N+](=O)[O-])cc2s1)(C(F)(F)F)C(F)(F)F)c1ccccc1`, the Potency is 1.65 µM (active).

As to `CC(C)(C)OC(=O)NC(Cc1ccccc1)C(=O)NC(CSC1CCCCO1)C(=O)NN` (configuration not stated), the “activity change, negative = inhibition” value is 29.4%.

On to `O=C(COc1ccccc1)NCCc1nc2ccccc2[nH]1`, for which the “activity change, negative = inhibition” value was 6.88%.

`CCCCNC(=O)c1onc(CSc2cccc(OC)c2)c1C(=O)O`: the “activity change, negative = inhibition” value is 18.7%.

With `O=C(NCc1cccnc1)C12CC3CC(CC(C3)C1)C2`, the “activity change, negative = inhibition” value is -8.11%.

For the compound `O=S(=O)(c1cccc(-c2cn3ccccc3n2)c1)N1CCCC1`, the “activity change, negative = inhibition” value is -26.5%.

For the compound `O=C1C(Cc2ccc(O)cc2)NC(=S)N1Cc1ccccc1` (configuration not stated), the Potency is 2.94 µM (active).

Take `CCCOc1cccc(C(=O)NCCCNC(=O)c2cccnc2)c1`: the “activity change, negative = inhibition” value is -2.92%.

Turning to `CCN(CC)S(=O)(=O)c1ccc(Cl)c(C(=O)NCCN2CCOCC2)c1`, the “activity change, negative = inhibition” value is -1.82%.

With `CCS(=O)(=O)Nc1ccc(C(=O)NCCSc2ccccc2)cc1`, the “activity change, negative = inhibition” value was 0%.

Consider `Cc1cccc(OCC(=O)NC(=S)Nc2ccccc2N2CCOCC2)c1`, for which the “activity change, negative = inhibition” value is 6.3%.

Take `Cc1nn(C(C)C(=O)NCCC2=CCCCC2)c(=O)c2nn(-c3ccccc3)c(C)c12` (configuration not stated): the “activity change, negative = inhibition” value was -12.9%.

`CN(C(=O)CC1C(=O)NCCN1Cc1ccc2ccccc2c1)C1CCOCC1` (configuration not stated): the “activity change, negative = inhibition” value was -7.75%.

Consider `CC(C)c1ccc(NC2CCCN(C(=O)c3ccncc3)C2)cc1` (configuration not stated), for which the Potency was 5.86 µM (active).

On to `COc1ccc(C(=O)C2CCCN(S(=O)(=O)c3cccc(C)c3)C2)c(C)c1` (configuration not stated), for which the “activity change, negative = inhibition” value is 5.74%.

In the case of `COc1ccc(Cl)cc1NC(=O)CNc1ccccc1F`, the “activity change, negative = inhibition” value is -15.1%.

Take `Cc1ccc(NC(=O)CC(=O)Nc2ccc(C)cc2)cc1`: the “activity change, negative = inhibition” value is 3.91%.

On to `CCCCn1c(SCC(=O)N2CCC(C(=O)OCC)CC2)nc2cc(S(N)(=O)=O)ccc21`, for which the Potency is 13.1 µM (active).

For the compound `CC(=O)C1=C(C)NC(C)=C(C(C)=O)C1c1cn(-c2ccccc2)nc1-c1cccs1`, the Potency is 14.7 µM (active).
